Assay results published in PubChem BioAssay (NCI).
Several values for one entry are separate records, joined by “and”; a condition that tells them apart may be missing. Equal entries are not always repeated. This is part of a sample that, as a whole, favours compounds with a hit. Of some 83,000 tested, about 20% had one in any assay.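 Method: cells in 96-well plates; compound added at one concentration; 48 h incubation; percent growth measured; values under 10 scored active.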 Activity calls are given as the source filed them.

What was measured:
Experiment in all cases: NCI-60 one-dose screen, 48 h (100 = growth as untreated, 0 = no growth, -100 = all killed)
SR leukemia = conditions: 10 µM unless noted
RPMI-8226 leukemia = test system: RPMI-8226 leukemia
OVCAR-8 ovarian = test system: OVCAR-8 ovarian
OVCAR-5 ovarian = test system: OVCAR-5 ovarian
OVCAR-4 ovarian = test system: OVCAR-4 ovarian
IGROV1 ovarian = test system: IGROV1 ovarian
OVCAR-3 ovarian = test system: OVCAR-3 ovarian
HS 578T breast = test system: HS 578T breast
SK-OV-3 ovarian = conditions: 10 µM unless noted
NCI/ADR-RES ovarian = test system: NCI/ADR-RES ovarian

With `O=C(O)c1c(Cl)c(Cl)c(Cl)c(Cl)c1-c1c2cc(I)c(=O)c(I)c-2oc2c(I)c(O)c(I)cc12` the growth (SR leukemia) was 97.9% (inactive), the growth (RPMI-8226 leukemia; 10 µM) was 114% (inactive) and 90.6% (inactive) and 31.5% (inactive) and the growth (RPMI-8226 leukemia; 100 µM) was 24.3% (inactive). The growth (OVCAR-8 ovarian; 10 µM) was 107% (inactive) and 105% (inactive) and 91.4% (inactive), the growth (OVCAR-8 ovarian; 100 µM) was -13.2% (active) and the growth (OVCAR-5 ovarian; 10 µM) was 107% (inactive) and 98.5% (inactive) and 104% (inactive). For the same molecule, the growth (OVCAR-5 ovarian; 100 µM) was -42.9% (active), the growth (OVCAR-4 ovarian; 10 µM) was 104% (inactive) and 110% (inactive) and 72.9% (inactive) and the growth (OVCAR-4 ovarian; 100 µM) was 53.2% (inactive). For the same molecule, the growth (IGROV1 ovarian; 10 µM) was 105% (inactive) and 80.5% (inactive) and -7.13% (active), the growth (IGROV1 ovarian; 100 µM) was 5.19% (active) and the growth (OVCAR-3 ovarian; 10 µM) was 97.1% (inactive) and 72% (inactive) and 111% (inactive). For the same molecule, the growth (OVCAR-3 ovarian; 100 µM) was -26.1% (active), the growth (HS 578T breast; 10 µM) was 107% (inactive) and 93.5% (inactive) and the growth (HS 578T breast; 100 µM) was 27.5% (inactive).
With `CC(=O)ON=C1C=CC(=C(C#N)c2ccccc2)C=C1` the growth (SR leukemia) was 17.4% (inactive), the growth (RPMI-8226 leukemia; 10 µM unless noted) was 18.7% (inactive) and the growth (OVCAR-8 ovarian; 10 µM unless noted) was 2.27% (active). The growth (OVCAR-5 ovarian; 10 µM unless noted) was 123% (inactive), the growth (OVCAR-4 ovarian; 10 µM unless noted) was 60.6% (inactive) and the growth (SK-OV-3 ovarian) was 55.7% (inactive). The growth (IGROV1 ovarian; 10 µM unless noted) was 2.9% (active), the growth (OVCAR-3 ovarian; 10 µM unless noted) was -30.6% (active) and the growth (HS 578T breast; 10 µM unless noted) was 15.5% (inactive). For the same molecule, the growth (NCI/ADR-RES ovarian; 10 µM unless noted) was -10.8% (active).
In the case of `COc1ccccc1OC(=O)Oc1ccccc1OC`, the growth (SR leukemia) is reported as 103% (inactive) and 101% (inactive), the growth (RPMI-8226 leukemia; 10 µM unless noted) is reported as 105% (inactive) and 72.9% (inactive) and the growth (OVCAR-8 ovarian; 10 µM unless noted) is reported as 103% (inactive) and 112% (inactive). For the same molecule, the growth (OVCAR-5 ovarian; 10 µM unless noted) was 117% (inactive) and 97.6% (inactive), the growth (OVCAR-4 ovarian; 10 µM unless noted) was 114% (inactive) and 99% (inactive) and the growth (SK-OV-3 ovarian) was 112% (inactive). The growth (IGROV1 ovarian; 10 µM unless noted) was 105% (inactive) and 97.2% (inactive), the growth (OVCAR-3 ovarian; 10 µM unless noted) was 119% (inactive) and 96.3% (inactive) and the growth (HS 578T breast; 10 µM unless noted) was 92.4% (inactive) and 102% (inactive).
In the case of `COc1ccc(-c2cscc2N)cc1`, the growth (SR leukemia) is reported as 59.1% [100 µM] (inactive), the growth (RPMI-8226 leukemia; 10 µM) is reported as 88.7% (inactive) and the growth (RPMI-8226 leukemia; 100 µM) is reported as 23.7% (inactive). The growth (OVCAR-8 ovarian; 10 µM) was 77.6% (inactive), the growth (OVCAR-8 ovarian; 100 µM) was 48.9% (inactive) and the growth (OVCAR-5 ovarian; 10 µM) was 87.5% (inactive). The growth (OVCAR-5 ovarian; 100 µM) was 78.9% (inactive), the growth (OVCAR-4 ovarian; 10 µM) was 103% (inactive) and the growth (OVCAR-4 ovarian; 100 µM) was 45.3% (inactive). For the same molecule, the growth (IGROV1 ovarian; 10 µM) was 91.1% (inactive), the growth (IGROV1 ovarian; 100 µM) was 58% (inactive) and the growth (HS 578T breast; 10 µM) was 106% (inactive). For the same molecule, the growth (HS 578T breast; 100 µM) was 88.2% (inactive), the growth (NCI/ADR-RES ovarian; 10 µM) was 77.8% (inactive) and the growth (NCI/ADR-RES ovarian; 100 µM) was 78.1% (inactive).
With `CCN1/C(=C\c2cc[n+](CC)c3ccccc23)C=Cc2ccccc21` the growth (SR leukemia) was 15.7% (inactive), the growth (RPMI-8226 leukemia; 10 µM unless noted) was 12.6% (inactive) and the growth (OVCAR-8 ovarian; 10 µM unless noted) was 9.96% (active). The growth (OVCAR-5 ovarian; 10 µM unless noted) was 11.7% (inactive), the growth (OVCAR-4 ovarian; 10 µM unless noted) was 12.9% (inactive) and the growth (SK-OV-3 ovarian) was 3.69% (active). The growth (IGROV1 ovarian; 10 µM unless noted) was 29.8% (inactive), the growth (OVCAR-3 ovarian; 10 µM unless noted) was 11.8% (inactive) and the growth (HS 578T breast; 10 µM unless noted) was 37.4% (inactive).
